SMILES strings stand for the structures. Calls of active or inactive are those of the source. Unless noted, how the calls were made is not given here.

Test [1] in a line: compounds binding Alexa647 anti-His antibody – biochemical, small-molecule microarray, 635 nm fluorescence, artefact control for SMM control protein annotation, primary screen (AID 1128).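 Further: score merges feature fluorescence with signal-to-noise for each printed compound spot.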 The following applies: higher = more signal.
Test [2] deals with Human papillomavirus type 1a E7 protein (residues 1-88). Put plainly: HPV1a E7 small-molecule binders, primary screen, biochemical, small-molecule microarray, residues 1-88, 635 nm (AID 1129). The note with it: small-molecule microarray binding, fluorescence 635 nm; higher = more signal.
Test [3] has as its target Focal adhesion kinase 1 (Homo sapiens) (UniProt Q05397). The test is described as follows: PTK2 protein binding on printed compound slides – biochemical, small-molecule microarray, 635/667 nm fluorescence, BSA, DTT, primary screen (AID 1130).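 Further: composite of spot emission at 667 nm and signal to noise over triplicate slides.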 The following applies: 635 nm fluorescence, higher = more signal.
The subject of test [4] is Fibrinogen (Alexa647-labelled). The test is described as follows: Alexa647-fibrinogen binding to printed small molecules – biochemical, small-molecule microarray, 635/667 nm fluorescence, artefact control for SMM control-protein annotation, profiling panel (AID 1131).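 Further: z-score merges 667 nm fluorescence with per-spot signal-to-noise over triplicate slides.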 The following applies: fibrinogen-A647 binding fluorescence, higher = more signal.
Test [5] has as its target Follistatin (Homo sapiens) (UniProt P19883). Put plainly: FST protein binding to printed compounds – biochemical, small-molecule microarray, 635/667 nm fluorescence, primary screen (AID 1132). The note with it: 635 nm fluorescence, higher = more signal.
Test [6] has as its target Fibroblast growth factor 2 (Homo sapiens) (UniProt P09038). Put plainly: basic fibroblast growth factor binding to printed compounds – biochemical, small-molecule microarray, 635/667 nm fluorescence, primary screen (AID 1133). The following applies: FGF2, fluorescence 635/667, higher = more signal.
A short description of test [7]: JC-1 mitochondrial potential readout, lung cancer cells – cell-based, A549, JC-1 fluorescence, basal, 24 h, 100 nL, profiling panel (AID 1138).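 Further: A549 lung adenocarcinoma cells under basal conditions with no added stimulus; test concentration not given here.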 The following applies: higher = more signal.
For test [8], the system named is Lefty1. Put plainly: Lefty1 protein binding to printed compounds – biochemical, small-molecule microarray, 635/667 nm fluorescence, primary screen (AID 1139). The note with it: fluorescence 635/667, higher = more signal.
In test [9] the test system is wheat germ agglutinin (Triticum aestivum), Alexa647-labelled. The test is described as follows: Alexa647-WGA lectin binding to printed small molecules – biochemical, small-molecule microarray, 635/667 nm fluorescence, artefact control for SMM control-protein annotation, profiling panel (AID 1140).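 Further: score merges 667 nm feature emission with signal to noise over triplicate slides.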 The following applies: WGA-A647 binding, 635 nm fluorescence, higher = more signal.

Test [10] has as its target Luciferin 4-monooxygenase (Photinus pyralis) (UniProt P08659). The test is described as follows: inhibition of purified Photinus pyralis luciferase – biochemical, luminescence, purified enzyme, 2006 set, primary screen (AID 1141).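 Further: cell-free assay with purified firefly luciferase at 100 ng per well in PBS; test concentration not given here.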 The note with it: purified firefly luciferase, SteadyGlo luminescence, 30 min; higher = more signal, called active from +8 up or from −8 down.

Test [11] relates to Wnt5a (protein binding on small-molecule microarray). Put plainly: small molecules binding Wnt5a protein – biophysical, small-molecule microarray, 635/667 nm fluorescence, primary screen (AID 1142).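 Further: fluorescence read at 667 nm with signal to noise per printed feature.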 The following applies: 635 nm fluorescence, higher = more signal.
A short description of test [12]: ATP-based viability of Huh7 replicon cells – cell-based, CellTiter-Glo luminescence, basal, 48 h, cytotoxicity control for HCV replication inhibitor project, primary screen (AID 1143).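 Further: Huh7 hepatoma cells carrying a hepatitis C replication reporter with no stimulus; test concentration not given here.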 The note with it: higher = more signal, called active from +8 up or from −8 down.
A short description of test [13]: Pseudomonas biofilm growth suppression – PAO1 strain, BacTiter-Glo luminescence, LB-PBS, primary screen (AID 1144). The note with it: P. aeruginosa PAO1 biofilm, 12 h, higher = more signal.
The nature of test [14]: basal CRE-LacZ reporter activity in PC12 – cell-based, unstimulated, primary screen (AID 1145). The note with it: no forskolin, luminescence, 4.5 h, higher = more signal, called active from +8 up or from −8 down.
A short description of test [15]: forskolin-driven CRE-LacZ activity in PC12 – cell-based, CRE-LacZ reporter, forskolin-stimulated, primary screen (AID 1146).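 Further: PC12 cells with 6xCRE LacZ reporter stimulated by forskolin 10 µM; beta-galactosidase reporter signal reflecting CREB driven transcription.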 The note with it: luminescence, 4.5 h, higher = more signal, called active from +8 up or from −8 down.
For test [16], the target named is Streptavidin (Streptomyces avidinii) (UniProt P22629). Put plainly: compounds binding control protein streptavidin – biophysical, small-molecule microarray, 635/667 nm fluorescence, artefact control for SMM compound annotation, primary screen (AID 1147).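 Further: signal reflects streptavidin binding to arrayed compounds as a control protein.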 The note with it: higher = more signal.
Sequence of Streptavidin (Streptomyces avidinii) (P22629 whole entry, looked up): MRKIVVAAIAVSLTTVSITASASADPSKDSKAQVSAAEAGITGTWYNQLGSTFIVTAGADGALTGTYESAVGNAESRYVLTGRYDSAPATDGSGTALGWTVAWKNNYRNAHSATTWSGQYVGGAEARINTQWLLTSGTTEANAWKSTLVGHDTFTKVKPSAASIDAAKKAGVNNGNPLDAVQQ
Test [17] can be described thus: probe aInhba binding on compound microarray – biochemical, small-molecule microarray, 635/667 nm fluorescence, primary screen (AID 1148).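 Further: score merges 667nm spot fluorescence with signal-to-noise for antibody binding to printed compounds.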 The following applies: higher = more signal.
Test [18] concerns the target Torsin-1A (Homo sapiens) (UniProt O14656). The test is described as follows: TOR1A wild-type binding on microarray – cell lysate, small-molecule microarray, lysate, 635/667 nm, primary screen (AID 1149). The following applies: COS7 hTOR1A-WT lysate, 635 nm fluorescence, higher = more signal.
For test [19] the target is unchanged. Put plainly: torsin A mutant lysate binding on microarrays – cell lysate, small-molecule microarray, COS7 lysate, 635/667 nm fluorescence, primary screen (AID 1150).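 Further: score pools 667 nm emission and signal to noise measuring lysate protein binding.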 The following applies: COS7 hTOR1A mutant lysate, 635 nm fluorescence, higher = more signal.
For test [20], the system named is Sonic hedgehog protein (Shh). Put plainly: Sonic hedgehog microarray binding compounds – biochemical, small-molecule microarray, 635/667 nm fluorescence, primary screen (AID 1151).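 Further: Shh protein binding to compounds spotted on small-molecule microarray slides; score combines spot fluorescence intensity with signal-to-noise across triplicate slides.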 The following applies: 635 nm fluorescence, higher = more signal.

Sequence of Fibroblast growth factor 2 (Homo sapiens) (P09038 whole entry, looked up): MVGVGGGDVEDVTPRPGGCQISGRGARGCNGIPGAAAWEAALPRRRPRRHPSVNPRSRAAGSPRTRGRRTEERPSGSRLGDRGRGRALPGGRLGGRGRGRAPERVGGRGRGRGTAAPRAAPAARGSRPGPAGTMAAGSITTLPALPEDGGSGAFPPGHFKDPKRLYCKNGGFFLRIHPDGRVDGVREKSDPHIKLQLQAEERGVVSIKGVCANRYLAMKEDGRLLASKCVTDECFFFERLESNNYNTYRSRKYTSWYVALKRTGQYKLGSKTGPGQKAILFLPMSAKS
Sequence of Torsin-1A (Homo sapiens) (O14656 whole entry, looked up): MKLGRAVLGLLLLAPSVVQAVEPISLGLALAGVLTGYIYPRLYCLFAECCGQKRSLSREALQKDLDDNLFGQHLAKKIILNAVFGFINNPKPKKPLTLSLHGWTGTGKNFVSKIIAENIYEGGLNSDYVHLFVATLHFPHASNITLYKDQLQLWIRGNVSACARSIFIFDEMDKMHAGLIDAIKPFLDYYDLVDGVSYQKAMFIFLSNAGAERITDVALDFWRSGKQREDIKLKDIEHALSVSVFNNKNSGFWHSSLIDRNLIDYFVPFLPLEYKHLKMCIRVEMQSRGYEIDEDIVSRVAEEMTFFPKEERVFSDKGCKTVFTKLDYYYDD
Sequence of Luciferin 4-monooxygenase (Photinus pyralis) (P08659 whole entry, looked up): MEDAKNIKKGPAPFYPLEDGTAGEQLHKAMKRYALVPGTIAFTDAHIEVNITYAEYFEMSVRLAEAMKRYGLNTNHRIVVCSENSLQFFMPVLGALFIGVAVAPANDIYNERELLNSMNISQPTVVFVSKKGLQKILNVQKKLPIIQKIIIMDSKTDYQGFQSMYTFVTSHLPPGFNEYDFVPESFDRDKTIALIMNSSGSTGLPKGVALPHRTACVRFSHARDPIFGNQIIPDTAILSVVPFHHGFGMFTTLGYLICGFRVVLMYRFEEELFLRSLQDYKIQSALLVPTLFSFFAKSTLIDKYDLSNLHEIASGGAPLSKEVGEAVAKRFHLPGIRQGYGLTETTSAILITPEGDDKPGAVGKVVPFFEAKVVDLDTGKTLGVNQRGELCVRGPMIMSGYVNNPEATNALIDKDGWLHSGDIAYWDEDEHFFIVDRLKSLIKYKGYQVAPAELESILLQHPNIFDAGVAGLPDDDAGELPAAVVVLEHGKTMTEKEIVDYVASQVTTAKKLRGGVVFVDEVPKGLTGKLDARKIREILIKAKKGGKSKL
Sequence of Follistatin (Homo sapiens) (P19883 whole entry, looked up): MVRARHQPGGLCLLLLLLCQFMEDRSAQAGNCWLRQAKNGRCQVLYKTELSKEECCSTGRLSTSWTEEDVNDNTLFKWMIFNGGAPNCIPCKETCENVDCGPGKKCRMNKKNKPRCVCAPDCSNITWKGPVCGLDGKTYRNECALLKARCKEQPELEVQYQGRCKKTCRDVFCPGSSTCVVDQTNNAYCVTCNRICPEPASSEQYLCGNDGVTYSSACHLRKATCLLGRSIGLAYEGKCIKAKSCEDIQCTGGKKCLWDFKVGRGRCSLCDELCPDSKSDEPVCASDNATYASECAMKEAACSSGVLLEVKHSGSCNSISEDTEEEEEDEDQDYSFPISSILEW
Sequence of Focal adhesion kinase 1 (Homo sapiens) (Q05397 whole entry, looked up): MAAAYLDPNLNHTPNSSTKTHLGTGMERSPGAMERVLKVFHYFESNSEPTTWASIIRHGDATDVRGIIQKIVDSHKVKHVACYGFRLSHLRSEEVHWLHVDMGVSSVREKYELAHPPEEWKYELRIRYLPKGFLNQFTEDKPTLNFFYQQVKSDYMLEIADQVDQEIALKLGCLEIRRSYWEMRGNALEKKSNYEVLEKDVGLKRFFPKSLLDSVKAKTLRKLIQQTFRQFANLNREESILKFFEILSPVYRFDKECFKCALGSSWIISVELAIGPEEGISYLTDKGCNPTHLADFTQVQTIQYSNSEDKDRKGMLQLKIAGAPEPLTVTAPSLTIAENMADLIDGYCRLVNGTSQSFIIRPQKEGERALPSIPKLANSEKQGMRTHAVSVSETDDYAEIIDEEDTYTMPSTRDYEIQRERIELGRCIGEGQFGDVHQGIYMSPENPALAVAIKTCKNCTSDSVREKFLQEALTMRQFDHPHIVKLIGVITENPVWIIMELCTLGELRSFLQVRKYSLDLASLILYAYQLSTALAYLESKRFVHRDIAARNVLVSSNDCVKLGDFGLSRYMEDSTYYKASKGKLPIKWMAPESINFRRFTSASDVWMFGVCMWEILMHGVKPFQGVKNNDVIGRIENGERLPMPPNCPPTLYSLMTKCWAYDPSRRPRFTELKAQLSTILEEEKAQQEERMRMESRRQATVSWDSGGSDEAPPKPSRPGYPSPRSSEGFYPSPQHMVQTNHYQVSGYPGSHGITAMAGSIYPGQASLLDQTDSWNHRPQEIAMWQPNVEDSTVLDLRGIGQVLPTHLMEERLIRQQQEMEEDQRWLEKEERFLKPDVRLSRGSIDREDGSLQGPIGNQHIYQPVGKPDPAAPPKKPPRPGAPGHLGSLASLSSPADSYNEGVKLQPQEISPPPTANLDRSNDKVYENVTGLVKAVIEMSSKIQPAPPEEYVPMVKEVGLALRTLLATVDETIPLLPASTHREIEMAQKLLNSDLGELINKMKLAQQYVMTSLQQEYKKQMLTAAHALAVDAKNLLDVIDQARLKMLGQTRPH

For the molecule `CC(C)c1ccc(NN2C(C(O)c3ccco3)C=CC3C(=O)N(c4ccccc4)C(=O)C32)cc1` (stereo not given), the composite z-score in [1] is 1.26; in test [2], 1.22; in [3] it was 1.14; in test [4] it was 0.995; in test [5], 1.26; in [6], 0.0324. The composite z-score in test [8] is 0.634; in [9], 1.32; in test [11] it was 0.445; in [16] it was 1.47; in [17], 0.271; in test [18], 0.185. The composite z-score stood at 0.445 in test [19] and 0.794 in [20]. Also, the z-score was 0.222 in test [7]; -1.29 (inactive) in test [10]; -0.604 (inactive) in [12]; -0.688 (inactive) in test [13]; 0.622 (inactive) in [14]; -0.554 (inactive) in test [15].

As for `C=C(CCCC)/C(=C/C[C@@H](OC(=O)c1ccncc1)c1cccc(OCCO)c1)c1cnc2ccccc2c1`, the composite z-score turned out to be 0.65 in test [1]; 0.539 in test [2]; 0.0663 in test [3]; 0.832 in test [4]; 1.5 in [5]; 1.74 in test [6]. For the same molecule, the composite z-score in test [8] was 1.6; in test [9], 0.871; in test [11], 1.25; in test [16] it was 1.49; in [17], 0.194; in [18], 1.22. Further, the results for the composite z-score in test [19] and in [20] were 0.0816 and 2.09, respectively. Besides, the z-score in test [7] was 1.14; in test [10], -1.63 (inactive); in [12] it was -3.08 (inactive); in test [13], -0.772 (inactive); in [14], 3.22 (inactive); in test [15], 0.644 (inactive).

`CCOC(=O)C[C@H]1[C@H](OC(=O)c2ccc(C(=O)c3ccccc3)cc2)[C@@H](NC(=O)c2ccc3ccccc3c2)c2cc(OCCCO)ccc2N1C(=O)c1ccccc1`: the composite z-score in [1] was 0.405; in test [2], 1.13; in [3], 0.287; in test [4], 0.73; in test [5], 0.599; in test [6] it was 0.436. Further, the composite z-score in test [8] was 1.14; in test [9], 1.1; in test [11] it was 0.173; in test [16] it was 0.849; in [17], -0.105; in test [18] it was 0.196. Moreover, the composite z-score came out at 0.321 in [19] and 0.867 in test [20]. Further, the z-score in [7] was 0.315; in [10] it was -0.204 (inactive); in test [12], -0.0506 (inactive); in test [13], -0.0382 (inactive); in test [14], 0.0777 (inactive); in test [15], -0.506 (inactive).

In the case of `Cc1c(NC(=O)/C(C#N)=C/C=C/c2ccccc2[N+](=O)[O-])c(=O)n(-c2ccccc2)n1C`, the composite z-score in [1] turned out to be 0.526; in test [2], 0.876; in test [3], 1.01; in test [4] it was 0.867; in [5], 0.771; in test [6] it was 0.334. The composite z-score in test [8] is 0.557; in [9], 0.154; in test [11], -0.145; in test [16] it was 0.293; in test [17] it was -0.176; in test [18], 0.185. For the same molecule, the composite z-score in test [19] was determined as 0.331; in test [20] it was 0.844. The z-score in test [7] is 0.511; in test [10], -4.64 (inactive); in test [12] it was -3.01 (inactive); in test [13], 0.365 (inactive); in test [14] it was -0.0243 (inactive); in test [15], 25.4 (active).

For `C=C(C(=O)CC[C@H](OC(=O)c1cccnc1)c1cccc(OCCO)c1)C(C)C`, the composite z-score in [1] is 0.0024; in test [2], -0.498; in test [3], -0.136; in test [4], -0.744; in test [5], -1.01; in test [6] it was -0.464. Besides, the composite z-score is 0.0695 in [8]; -0.168 in [9]; -0.13 in test [11]; 0.0502 in test [16]; -0.0719 in [17]; 1.17 in test [18]. In addition, the composite z-score is -0.206 in test [19] and 0.389 in [20]. The z-score in test [7] was 0.838; in test [10], -0.894 (inactive); in test [12], -1.04 (inactive); in test [13], -0.285 (inactive); in test [14], 17.7 (active); in test [15], -0.464 (inactive).

As for `C=CC[C@@]12N=C(c3ccc(OCCCO)cc3)O[C@@H]1c1ccccc1N(CCS(=O)(=O)c1ccccc1)C2=O`, the composite z-score in [1] is 0.954; in [2], 1.22; in test [3], 0.87; in [4], 0.944; in [5] it was 1.3; in test [6], 1.55. For the same molecule, the composite z-score was 0.51 in test [8]; 0.961 in [9]; 0.518 in [11]; 1.41 in test [16]; 0.136 in [17]; 0.558 in [18]. The composite z-score in test [19] came to 0.264; in test [20], 1.62. Also, the z-score in test [7] is 0.699; in test [10], -12.1 (active); in test [12], -3.23 (inactive); in test [13], -0.196 (inactive); in test [14], -0.744 (inactive); in test [15], -2.22 (inactive).

Consider `COC(=O)[C@@]1(Cc2ccc(OC)cc2)[C@H]2c3cc(C(=O)N(C)C)n(CCc4c[nH]c5ccc(O)cc45)c3C[C@H]2CN1C(=O)c1ccccc1`, for which the composite z-score in test [1] was 0.548; in test [2], 1.21; in [3], 1.36; in test [4] it was 0.979; in test [5], 1.01; in test [6], -0.218. Moreover, the composite z-score in test [8] was -0.737; in test [9], 1.28; in test [11] it was 0.292; in test [16], 1.65; in test [17], 0.765; in test [18], 0.0612. Further, the composite z-score was 0.263 in test [19] and -0.428 in test [20]. Further, the z-score in [7] is 0.74; in test [10] it was 1.18 (inactive); in [12], -2.69 (inactive); in [13] it was 0.255 (inactive); in test [14], 0.383 (inactive); in test [15], -0.292 (inactive).

In the case of `CC(C)OC(=O)CC(=O)CC(O)c1cccc(C#N)c1` (stereo not given), the composite z-score is 0.797 in [1]; 0.828 in test [2]; 0.763 in test [3]; 0.974 in test [4]; 0.102 in test [5]; -0.51 in test [6]. The composite z-score is -0.0714 in test [8]; 0.841 in test [9]; 0.167 in test [11]; 1.35 in test [16]; 0.0841 in test [17]; 0.863 in [18]. Besides, the composite z-score in [19] was 1.97; in test [20], -0.206. The z-score was 0.67 in test [7]; 1.2 (inactive) in test [10]; -2.13 (inactive) in test [12]; -0.461 (inactive) in test [13]; -0.63 (inactive) in test [14]; -0.291 (inactive) in [15].

Turning to `O=C1O[C@@H](c2ccccc2)[C@@H](c2ccccc2)N2[C@@H](c3ccccc3OCCO)[C@]3(C(=O)Nc4ccc(C#CCCO)cc43)[C@@H](C(=O)N3CCN(c4ncccn4)CC3)[C@H]12`, the composite z-score is 1.72 in test [1]; 1.19 in test [2]; 0.747 in test [3]; 0.946 in [4]; 0.389 in test [5]; -0.0344 in test [6]. Further, the composite z-score in test [8] was 0.081; in [9], 0.65; in test [11], 0.174; in test [16] it was 0.139; in test [17] it was -0.0448; in [18], -0.566. Moreover, the composite z-score in test [19] was 0.224; in test [20] it was -0.105. Also, the z-score in test [7] is 0.679; in test [10], 0.27 (inactive); in [12] it was -2.33 (inactive); in [13], 0.608 (inactive); in [14], 0.478 (inactive); in test [15] it was 2.99 (inactive).

Values taken from PubChem BioAssay.
